High-throughput results as filed in PubChem BioAssay.
Rows were chosen to be rich in hits. Some 2.4% of all compounds tested hit in one or more screens of this group.
POLI inh: qHTS for Inhibitors of Polymerase Iota; Pol iota fluorescent replication assay, 10 min; Potency, µM (series often up to 115 µM), most hits filed as inhibitors; 1% of 390,000 active; AID 588590, 2011
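Fluorescent replication assay read twice, at 0 min and 10 min after adding 50 nM (final) substrate. Enzyme (10 nM) and compounds were first incubated 15 min at room temperature; enzyme-free buffer wells were negative controls.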
TDP1 block: qHTS Assay for Inhibitors of Tyrosyl-DNA Phosphodiesterase (TDP1). Potency, µM (series often up to 130 µM), usual class: inhibitors. Tyrosyl-DNA phosphodiesterase 1 (Homo sapiens), Q9NUW8. 0.28% of 350,000 active. AID 485290, 2010. recombinant TDP1, AlphaScreen DNA substrate cleavage; note: nearly all actives have a fitted effect of over 40% in size
Target sequence (Q9NUW8 whole entry, looked up): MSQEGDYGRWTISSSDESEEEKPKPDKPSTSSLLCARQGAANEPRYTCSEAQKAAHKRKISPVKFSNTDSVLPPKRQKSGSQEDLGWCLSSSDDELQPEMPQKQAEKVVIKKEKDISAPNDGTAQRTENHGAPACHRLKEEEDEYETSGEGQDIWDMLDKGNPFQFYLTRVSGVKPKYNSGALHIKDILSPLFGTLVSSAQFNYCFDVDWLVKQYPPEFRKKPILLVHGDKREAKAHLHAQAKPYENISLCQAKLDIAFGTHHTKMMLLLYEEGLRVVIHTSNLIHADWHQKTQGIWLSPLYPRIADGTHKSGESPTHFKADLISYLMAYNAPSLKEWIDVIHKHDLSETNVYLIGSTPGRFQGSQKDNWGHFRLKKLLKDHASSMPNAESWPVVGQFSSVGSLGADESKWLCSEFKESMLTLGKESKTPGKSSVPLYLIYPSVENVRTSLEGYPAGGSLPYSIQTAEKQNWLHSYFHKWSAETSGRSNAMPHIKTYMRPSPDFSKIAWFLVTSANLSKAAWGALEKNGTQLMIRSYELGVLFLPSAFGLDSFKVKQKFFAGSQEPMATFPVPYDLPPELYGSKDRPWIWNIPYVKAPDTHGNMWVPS
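Here, a 5' biotin and 3' phosphotyrosine-FITC DNA oligonucleotide reports Tdp1 activity: intact substrate bridges AlphaScreen beads, while cleavage leaves a 3' phosphate and drops signal. All incubations at room temperature.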
FEN1 inh: qHTS Assay for the Inhibitors of Human Flap endonuclease 1 (FEN1); P39748; Recombinant FEN1 flap cleavage, fluorescence, 15 min; 0.35% of 390,000 active; Potency, µM (series often up to 114 µM), most hits filed as inhibitors; note: nearly all actives have a fitted effect of over 65% in size
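Steps: FEN1 (10 nM) dispensed; compound added by pin tool; 15 min at room temperature; substrate added to 50 nM final; reads at 0 min and 15 min; data normalized and fitted (four-parameter Hill).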
Pol kappa inh: qHTS for Inhibitors of Polymerase Kappa; DNA polymerase kappa (Homo sapiens), Q9UBT6; purified Pol kappa, fluorescent DNA synthesis assay, 10 min; Potency, µM (titrated, usually from 107 µM), actives largely listed as inhibitors; 0.53% of 400,000 active
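Inhibition of 10 nM Pol kappa is measured by a fluorescent read-out at 0 and 10 min following addition of 50 nM substrate (final), with a 15-min room-temperature compound preincubation.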
POLH inh: qHTS for Inhibitors of Polymerase Eta | 1.2% of 390,000 active | Potency, µM (titrated, usually from 114 µM), most hits filed as inhibitors | recombinant Pol eta, fluorescent DNA replication assay | AID 588591, 2011 | DNA polymerase eta (Homo sapiens), Q9Y253
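Pol eta (10 nM) was preincubated with compounds for 15 min at room temperature, after which fluorescent replication substrate (50 nM final) was added to start the reaction. Fluorescence was read kinetically at 0 and 10 min.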
Pol beta inh: qHTS Assay for Inhibitors of DNA Polymerase Beta; P06746; 1.3% of 340,000 active; Potency, µM (doses to about 114 µM), most hits filed as inhibitors; Pol beta primer extension/strand displacement, fluorescence kinetic
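Pol beta (10 nM) and compounds were preincubated 15 min at room temperature, then 50 nM substrate (final) started primer extension/strand displacement. Reads were taken at 0 and 10 min; concentration-response data were fitted to a four-parameter Hill equation.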
Each line names hits and unclear results; the compound was inactive in the other large screens. Calls come from the whole dose curve; as a rule, active = well fitted curve in the direction sought with a large enough effect; inconclusive = small, poorly fitted or top-dose-only effect, or another doubt; inactive = no such curve, though single readings can be large; an effect the other way counts as inactive or inconclusive.

COc1ccc(-c2cc(C(=O)N3CCN(c4ncccn4)CC3)c3ccccc3n2)c(OC)c1	none
Cc1ccc(-c2cc(C(=O)Nc3ccccc3C(N)=O)c3ccccc3n2)o1	POLI inh inconclusive, POLH inh 50.1µM (no result: TDP1 block, Pol beta inh)
O=C(Cc1ccccc1)c1ccc(O)cc1	none (no result: TDP1 block, Pol beta inh)
CC1=C(c2ccc(C(C)C)cc2)S(=O)(=O)N=C1N1CCN(C(=O)c2ccco2)CC1	POLI inh 50µM, Pol kappa inh inconclusive
C/C(=N\NC(=O)c1cccc(N/N=C(\C)c2ccco2)c1)c1ccco1	POLI inh 45µM, Pol kappa inh 89µM, POLH inh 22µM
COc1ccc(CCN2C(=O)C3C4CC(C5C(C(N)=O)=NOC45)C3C2=O)cc1OC (stereo unspecified)	POLI inh inconclusive, TDP1 block 13µM, POLH inh inconclusive, Pol beta inh inconclusive
COCCNc1nc(-c2cccc(NS(C)(=O)=O)c2)nc2ccccc12	Pol kappa inh 25µM (no result: POLI inh, TDP1 block, FEN1 inh, POLH inh, Pol beta inh)
O=C1C=C(O)CC(c2cccs2)C1 (stereo unspecified)	POLI inh inconclusive, Pol beta inh 28µM
COc1ccccc1/C=C/C=N/NC(=O)c1ccncc1	none
Cc1c(C(=O)O)cccc1-c1ccc(/C=C2/NC(=O)N(c3ccccc3)C2=O)o1	POLI inh inconclusive, Pol kappa inh inconclusive, POLH inh 22µM, Pol beta inh 18µM (no result: TDP1 block)
Cc1ccc(S(=O)(=O)n2ccc3c(OCCOCCSCC(NC(=O)OC(C)(C)C)C(=O)O)cccc32)cc1 (stereo unspecified)	POLI inh 28µM, Pol kappa inh inconclusive, POLH inh inconclusive, Pol beta inh 71µM (no result: TDP1 block)
CC(C)N1CCN(Cc2cccc(-c3ccco3)c2)CC1CCO (stereo unspecified)	Pol beta inh 10µM (no result: TDP1 block)
Cc1cc(C)cc(C(=O)Nc2ccc(-c3nc4ncccc4o3)cc2)c1	POLH inh inconclusive, Pol beta inh 14µM
COc1cc(-c2noc(-c3ccc(NCc4cccnc4)c([N+](=O)[O-])c3)n2)cc(OC)c1OC	Pol beta inh 45µM
O=C1/C(=C\c2cc(Br)cc(Br)c2O)SC(=S)N1Cc1ccccc1	POLI inh 3.16µM, FEN1 inh inconclusive, POLH inh 79.4µM, Pol beta inh 35.5µM (no result: TDP1 block)
COC(=O)c1ccsc1NC(=O)c1cccc(OC)c1	POLI inh 89.1µM (no result: TDP1 block)
Cc1ccc(CNC(=O)c2c(Nc3c(C)cccc3C)sc(C(=O)c3ccccc3)c2N)cc1	none
O=C(OCc1nnc(-c2ccccc2)o1)c1cccc(S(=O)(=O)N2CCOCC2)c1	Pol kappa inh 89µM (no result: Pol beta inh)
Cc1ccc2c(c1)-c1nc(-c3ccc(Cl)cc3)cc(-c3coc4ccccc4c3=O)c1CO2	none
COc1ccc(CCNC(=O)c2ccc(N3CCCCS3(=O)=O)cc2)cc1OC	POLI inh 79µM, Pol beta inh inconclusive
COc1ccc(S(=O)(=O)N(C)Cc2cccs2)cc1Br	none
CCOC(=O)c1c(NC(=O)CSc2nnc(-c3ccccc3C)n2C)sc(C(C)=O)c1C	FEN1 inh inconclusive, Pol kappa inh inconclusive, POLH inh 35.5µM
OCC1OC([S-])[C@H](O)C(O)C1O.[Au+] (stereo partly specified)	TDP1 block inconclusive, Pol kappa inh 5µM (no result: POLI inh, FEN1 inh, POLH inh, Pol beta inh)
O=C(CNC(=O)C1CCCCC1)OC(C(=O)Nc1cc(C(F)(F)F)ccc1Cl)c1ccccc1 (stereo unspecified)	none (no result: POLI inh, FEN1 inh, Pol kappa inh, POLH inh, Pol beta inh)
COc1ccccc1CNc1cc(-c2c(C)noc2C)ncn1	none (no result: POLI inh, TDP1 block, FEN1 inh, POLH inh, Pol beta inh)
CC(=O)Nc1ccc(S(=O)(=O)N2CCN(S(=O)(=O)c3ccc4c(c3)OCCO4)CC2)cc1	none (no result: POLI inh, FEN1 inh, Pol kappa inh, POLH inh, Pol beta inh)
CN1CCc2c(c3cnc4cc(Cl)ccc4c3n2C)C1	FEN1 inh inconclusive (no result: POLH inh, Pol beta inh)
O=C(Nc1ccc(S(=O)(=O)Nc2nccs2)cc1)c1cc(-c2ccccn2)nc2ccccc12	Pol beta inh inconclusive
Cc1ccc(NC(=O)c2cc(-c3ccco3)nc3ccccc23)cc1S(=O)(=O)N1CCOCC1	POLI inh 16µM, POLH inh inconclusive, Pol beta inh 14µM
Cc1nnc(NC(=O)Cc2cccs2)s1	POLI inh 45µM, Pol kappa inh inconclusive, POLH inh inconclusive, Pol beta inh 35µM
O=C(CCS(=O)(=O)c1ccccc1)Nc1nc2cc3c(cc2s1)OCO3	POLI inh 71µM, POLH inh inconclusive, Pol beta inh inconclusive
COc1ccc(/C=N/Nc2nn3cnnc3c3ccccc23)cc1	FEN1 inh inconclusive, POLH inh inconclusive, Pol beta inh 1.8µM
COc1ccc(C2Nc3ccccc3C(=O)N2Cc2cccc(C(F)(F)F)c2)cc1COc1ccc(NC(C)=O)cc1 (stereo unspecified)	none (no result: POLI inh, FEN1 inh, Pol kappa inh, POLH inh, Pol beta inh)
CCOc1ccc(C(=O)Nc2ccc(C(=O)OCc3cc(=O)n4nc(CC)sc4n3)cc2)cc1	Pol beta inh inconclusive
O=C(Nc1ccc(S(=O)(=O)Nc2ncccn2)cc1)C1=COCCO1	POLI inh 50µM, POLH inh inconclusive (no result: Pol beta inh)
O=C1C(=O)N(C2CCN(S(=O)(=O)c3ccc(F)cc3)CC2)CCN1Cc1ccccc1	none
CCN(CC)C(=O)C1=C(C)N(CCCOC)C(=O)C(CC(=O)NCC2CCCCC2)C1 (stereo unspecified)	none (no result: POLI inh, TDP1 block, FEN1 inh, Pol kappa inh, Pol beta inh)
Cc1ccc(S(=O)(=O)N(C)C)cc1NC(=O)c1cc(-c2ccco2)nc2ccccc12	POLI inh 20µM, Pol kappa inh inconclusive, POLH inh inconclusive
Cc1ccc(S(=O)(=O)c2c(C)nn(-c3ccccc3)c2OC(=O)c2ccccc2F)cc1	none
CC(=O)c1c(C)oc2ccc(NS(=O)(=O)c3ccc(O)c(C(=O)O)c3)cc12	POLI inh inconclusive, POLH inh 25µM, Pol beta inh inconclusive
O=S(=O)(N=C1C=CC(=NS(=O)(=O)c2ccccc2)c2ccccc21)c1ccccc1	POLH inh 50µM (no result: POLI inh, TDP1 block, FEN1 inh, Pol kappa inh, Pol beta inh)
CC1=C(c2ccc(C(C)C)cc2)S(=O)(=O)N=C1N1CCC(C(=O)NCCc2ccco2)CC1	POLI inh inconclusive (no result: POLH inh)
Cc1c(Br)c(O)c(Br)c2sc(=O)oc12	POLI inh 6.3µM, FEN1 inh inconclusive, Pol kappa inh inconclusive, POLH inh inconclusive, Pol beta inh 20µM
O=C(CCl)N(Cc1cc(=O)[nH]c2ccccc12)c1ccccc1	POLI inh inconclusive, POLH inh 50µM (no result: TDP1 block)
COc1cccc(C(=O)Nc2ccccc2)c1	none
Cc1ccccc1N1CC(=O)N(c2ccccc2C)CC1=O	none
Cc1ccc(-n2c(O)c(/C=N/c3ncn[nH]3)c3ccccc3c2=O)cc1	Pol beta inh 13µM
